B2AR ag: beta2AR agonists driving receptor internalization, primary screen, cell-based, FAP fluorogen, flow cytometry; response, % (test concentration not listed); Beta-2 adrenergic receptor (Homo sapiens), P07550; 340,000 compounds, 0.43% hits; AID 504454, 2011; Am2.2-beta2AR cells;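 active = response above a set limit, near 3 SD of response in nonfluorescent compounds, cut at about 42% in these data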
Target sequence (P07550 whole entry, looked up): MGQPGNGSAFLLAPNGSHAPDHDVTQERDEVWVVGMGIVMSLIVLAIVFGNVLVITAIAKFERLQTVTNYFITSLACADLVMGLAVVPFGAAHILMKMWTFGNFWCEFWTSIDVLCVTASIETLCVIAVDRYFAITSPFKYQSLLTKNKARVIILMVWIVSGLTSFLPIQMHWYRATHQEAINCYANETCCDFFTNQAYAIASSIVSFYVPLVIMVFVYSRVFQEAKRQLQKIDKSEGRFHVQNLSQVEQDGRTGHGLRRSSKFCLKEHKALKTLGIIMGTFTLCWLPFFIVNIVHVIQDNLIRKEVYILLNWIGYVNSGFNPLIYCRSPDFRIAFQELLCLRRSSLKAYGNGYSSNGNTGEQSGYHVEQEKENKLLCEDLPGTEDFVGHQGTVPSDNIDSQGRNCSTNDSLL
Peg3 prom inh: Peg3 promoter-driven luciferase inhibitors, primary screen, cell-based, HeLa, luciferase luminescence; inhibition, % at 20 µM; AID 588405, 2011; HeLa PEG-Prom luciferase reporter, overnight; 360,000 compounds, 1.7% hits;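 active = inhibition of at least 50% at 20 µM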
HIF-2a block: HIF-2a reporter inhibitors, primary screen, luminescence, 786-0 RCC cells; 360,000 compounds, 0.72% hits; inhibition, % at 18.8 µM; 786-0 RCC cells HIF-2a reporter, luciferase luminescence, overnight;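 active = inhibition of the luminescence signal of 40% or more relative to plate controls, in a single-dose primary screen at 18.75 µM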
CF NFkB block: inhibitors of PAF-induced NF-kB signaling, primary screen, cell-based, GFP fluorescence, uHTS | KKLEB NF-kB-GFP reporter, GFP fluorescence overnight | inhibition, % at 5 µM | 360,000 compounds, 0.86% hits;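 active = at least 50% inhibition at 5 µM, scaled per plate between neutral and stimulator controls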;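 note: PAF is a Pseudomonas aeruginosa culture filtrate used as stimulus; plate controls were PAF-stimulated DMSO wells for no effect and unstimulated DMSO wells for full effect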
KKLEB cytotox: cytotoxicity in KKLEB CF airway cells, primary screen, cytotoxicity control for CF NF-kB inhibitor project, cell-based, uHTS, fluorescence assay plates. KKLEB CF airway cells viability, ATPlite luminescence, overnight; stronger effect = lower value; cells stimulated with P. aeruginosa culture filtrate. activity change (cytotoxicity), % at 5 µM. 360,000 compounds, 0.36% hits;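 active = corrected activity change at or below -50% at 5 µM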
TRPM1 prom inh: inhibitors of MITF-dependent TRPM1 promoter reporter, primary screen, cell-based, SK-MEL-5, single point, luciferase. 330,000 compounds, 0.83% hits. inhibition, % at 12.5 µM. SK-MEL-5 TRPM1 promoter luciferase, 24 h;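 active = mean inhibition across replicates of 60% or more, whatever share of single replicates reaches that level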
Beta2AR ag CP1: beta2AR agonists via receptor internalization, confirmation, cell-based, FAP fluorogen, flow cytometry, single point, cherry pick 1. 1,100 compounds, 25% hits. Am2.2-beta2AR cells, FAP surface receptor; stronger effect = lower value. AID 540358, 2011. shares compounds with B2AR ag. percent response (surface receptor), % at 10 µM;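 active = surface receptor percent response at or below 58%, roughly 3 SD from nonfluorescent compounds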
B2AR FAP counter: fluorescence artifact in beta-2AR agonist FAP counterscreen | 1,100 tested, under 10 active | calls only at 10 µM | Am2.2 cells, FAP fluorogen flow cytometry; stronger effect = lower value | shares compounds with B2AR ag;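 active = percent response below a set limit in fluorescence channel 1 and below 50% in channel 8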
Active calls of the source: *; i = inactive; nt = not tested or not shown. Most compounds without a hit are left out; they make up all but 2.8% or so of the library.

SMILES	B2AR ag	Peg3 prom inh	HIF-2a block	CF NFkB block	KKLEB cytotox	TRPM1 prom inh	Beta2AR ag CP1	B2AR FAP counter
CCOc1ccc(NC(=O)CNC(=O)c2nn(-c3ccc(OC)c(OC)c3)c(=O)c3ccccc23)cc1	54*	5	3	19	-13	-6	67	i
Cc1[nH]nc(Nc2ccccc2)c1[N+](=O)[O-]	-2	-91	-133	-20	4	-21	nt	nt
O=C(CCc1ccc(S(=O)(=O)N2CCOCC2)cc1)Nc1nc(COc2ccccc2)cs1	62*	13	-2	1	0	19	20*	i
O=[N+]([O-])c1cccc(S(=O)(=O)Nc2ccc(S(=O)(=O)N3CCCC3)cc2)c1	-1	15	12	15	-5	-16	nt	nt
N#Cc1cc(-c2ccccc2)nc(Oc2ccc(Cl)cc2)n1	44*	2	-61	42	-13	12	50*	i
O=C1NCCN1CCNc1nc(NCC2CC2)nc2cc(-c3ccccc3)sc12	nt	12	-1	6	-12	nt	nt	nt
CCOc1ccccc1C(=O)NCC(=O)OCc1csc(CC(=O)Nc2ccc(C)cc2)n1	85*	-64	-90	-4	-11	-24	12*	i
O=C1OC(c2ccccc2)(c2ccc(O)cc2)c2ccccc21 (stereo not drawn)	43*	24	9	-1	-6	6	77	i
O=C1NC[C@@H](CCCCN2C[C@H](Cc3ccccc3)N(CCc3ccc(O)cc3)C(=O)C2=O)N(CC2CCCCC2)C1=O	nt	nt	3	nt	nt	nt	nt	nt
COc1cc2ccccc2cc1C(=O)Nc1ccc2oc(=O)ccc2c1	33	-1	-12	-46	-1	-9	nt	nt
COc1cccc(NS(=O)(=O)c2ccc3c(c2)CCCN3C(C)=O)c1	47*	13	-13	-16	-2	5	116	i
CC(Sc1nc(-c2ccccc2)cc(C(F)(F)F)n1)C(=O)N1CCC(C(N)=O)CC1 (stereo not drawn)	-2	15	-3	11	-4	0	134	i
CCOC(=O)/C(C#N)=C/c1cccc(F)c1	9	1	11	-10	4	-3	nt	nt
Cc1cccc(C)c1NC(=O)CN1CCN(CCCC(c2ccc(F)cc2)c2ccc(F)cc2)CC1	20	41	-29	-2	-9	29	104	i
CCOC(=O)[C@]12CCCC=C1N(CCc1ccc(OC)c(OC)c1)C(=O)[C@H](CC(=O)NCC13CC4CC(CC(C4)C1)C3)C2	nt	nt	-6	nt	nt	nt	nt	nt
C=CCn1cnc2c(c1=O)c1nc3ccccc3nc1n2/N=C/c1ccccn1	0	17	-45	-179	21	1	nt	nt
COc1ccc(Cn2nc(-c3ccccc3)c(N3CCCCC3)cc2=O)cc1	108*	-32	-13	-9	-9	11	38*	i
CC(NC(=O)c1cc(COc2ccc3ncccc3c2)on1)c1ccc(F)cc1 (stereo not drawn)	45*	-85	-68	-4	-1	10	57*	i
Cc1csc(-c2nc3ccccc3n2C(C(=O)NC(C)(C)C)c2cc3ccccc3o2)c1 (stereo not drawn)	nt	nt	-128	nt	nt	nt	nt	nt
N#Cc1ccc(-c2cccnc2)nc1SCc1ccc(Cl)cc1Cl	52*	43	7	10	-20	-12	71	i
Cc1cn([C@H]2C[C@H](O)[C@@H](CNCc3ccc(F)c(N4CCOCC4)c3)O2)c(=O)[nH]c1=O	nt	0	-6	0	-1	nt	nt	nt
CCCCc1c(Cc2ccccc2)ncn1CCc1ccccc1OC	nt	nt	-2	nt	nt	nt	nt	nt
S=c1nc2ccccc2c2nc(-c3ccccc3)[nH]n12	2	-74	-121	-9	-16	-9	nt	i
CN(C(=O)c1ccc(NC(=O)Cc2cccc(NC(=O)C3CCN(C(=O)C4CCCCC4)CC3)c2)cc1)C1CCCC1	54*	-2	11	-20	4	14	92	i
CN(C)c1ccc(-c2noc(C3CCN(S(=O)(=O)c4cccc(Cl)c4)CC3)n2)cc1	65*	4	-7	-12	5	17	39*	i
SMILES	B2AR ag	Peg3 prom inh	HIF-2a block	CF NFkB block	KKLEB cytotox	TRPM1 prom inh	Beta2AR ag CP1	B2AR FAP counter
C[C@@H]1CN([C@@H](C)CO)C(=O)CCCn2nncc2CO[C@H]1CN(C)Cc1cccnc1	nt	3	2	-8	4	nt	nt	nt
Cc1ncc(CN2CCCC(C(=O)Nc3ccc(-c4cccc(F)c4)cc3)C2)s1 (stereo not drawn)	51*	19	-4	-26	1	5	25*	i
CN(CCCN1CCOCC1)C(=O)c1cc(COc2cccc(C(F)(F)F)c2)on1	52*	1	3	-4	-2	8	84	i
O=[N+]([O-])c1ccc(Cl)cc1C=NNc1ccccn1	-12	-7	-9	-25	3	8	nt	nt
Cc1ccc(-c2nnc(SCc3nc4ccccc4[nH]3)n2Cc2ccco2)cc1	-32	22	21	-2	10	-10	106	i
OC(CNCc1cccc(Cl)c1)c1ccccc1 (stereo not drawn)	-8	-12	10	16	-1	3	115	i
O=C(O)c1cc(OCc2ccccc2)cc(OCc2ccccc2)c1	-6	9	21	-6	-3	8	nt	nt
CCOc1cc(CNCC(O)c2ccccc2)cc(Cl)c1OC (stereo not drawn)	0	6	-4	12	-19	6	110	i
CCOC(=O)c1sc2nc(OCc3cccnc3)cc(C)c2c1N	nt	nt	-107	nt	nt	nt	nt	nt
COc1ccc(Cl)cc1C(=O)NC1CC(C)(C)NC(C)(C)C1	nt	-4	4	-5	-1	nt	nt	nt
Cc1cc(C)n(-c2nc(SCC(=O)Nc3nccs3)c3c4c(sc3n2)COC(C)(C)C4)n1	93*	-20	-7	-4	8	1	77	i
COc1cc(CNc2ncnc3c2ncn3[C@H]2CN(Cc3cc(OC)c(OC)c(OC)c3)C[C@@H](CO)O2)cc(OC)c1OC	nt	-13	2	-18	8	nt	nt	nt
Nc1ccn([C@@H]2O[C@H](CNS(=O)(=O)c3cc4ccccc4s3)[C@@H](O)[C@H]2O)c(=O)n1	nt	11	-6	4	-13	nt	nt	nt
CC(C)(C)OC(=O)NCc1ccc(CNC(=O)c2nc[nH]c2C(=O)NCc2ccc(CNC(=O)OC(C)(C)C)cc2)cc1	10	26	14	1	23	29	nt	nt

Screens deposited in PubChem by several laboratories.
